The structures appear in SMILES notation. Records with an inconclusive call do not appear. A call without a number means that no potency is given here. Active and inactive are the calls of the source. Calls come from the whole dose curve; as a rule, active = well fitted cell-killing curve with a large enough effect in the repeat runs; inconclusive = weak or mixed curves, or effect the other way; inactive = flat fitted curve, though single readings scatter.

The nature of the test: qHTS assay to identify small molecule antagonists of the estrogen receptor alpha (ER-alpha) signaling pathway using the BG1 cell line in the presence of 0.1 nM 17-beta-estradiol - cell viability counter screen (AID 1259241). Note: nearly all actives have a fitted effect of over 40% in size. Conditions: VM7Luc4E2 (BG1) viability, CellTiter-Fluor protease, 22 h, 0.1 nM estradiol agonist added; series mostly up to 92.4 µM; activity change, negative = cytotoxicity: at the top concentration. From the text:
National Center for Advancing Translational Sciences [NCATS]
NIH Chemical Genomics Center [NCGC]
U.S. Environmental Protection Agency [EPA]
National Institutes of Environmental Health Sciences [NIEHS]
National Toxicology Program [NTP]
U.S. Food and Drug Administration [FDA]
Estrogen receptor (ER), a member of the nuclear hormone receptor plays an important role in development, metabolic homeostasis and reproduction. Two subtypes of ER, ER-alpha and ER-beta, have similar expression patterns with some uniqueness in both types. Endocrine disrupting chemicals (EDCs) and their interactions with steroid hormone receptors like ER causes disruption of normal endocrine function. Therefore, it is important to understand the effect of environmental chemicals in ER signaling pathway. For identifying ER antagonists, VM7Luc4E2 cell line was used to screen against Tox21 compound libraries.
VM7Luc4E2 cell line (provided by Denison MS, University of California) endogenously express full-length ER-alpha and is stably transfected with a plasmid containing four estrogen responsive elements (ERE) upstream of a luciferase reporter gene. The current screening for identification of ER-alpha inhibitors against Tox21 compound libraries used lower concentration (0.1 nM) of 17beta-Estradiol as a stimulator. The cytotoxicity of the Tox21 compound libraries against VM7Luc4E2 cell line was tested by measuring live-cell protease activity using CellTiter-Fluor assay in the same wells.
Tox21 Assay Protocol Summary:
VM7Luc4E2 cells were cultured in phenol red free assay medium containing 10% charcoal stripped FBS for 5 days prior to the assay. The cells were dispensed at 4,000 cells/well in 4 uL of assay medium into white wall/solid-bottom 1536-well plates (Corning Life Sciences, Corning, NY) using a Multidrop Combi (ThermoFisher Scientific, Waltham, MA) dispenser. After the assay plates were incubated at 37C and 5% CO2 for 24 hr, 23 nL of compounds dissolved in DMSO, positive controls or DMSO only was transferred to the assay plates by a Pintool station (Kalypsys, San Diego, CA). The transfer of compounds was followed by the addition of 1 uL of 0.1 nM (final concentration) agonist (17beta-Estradiol)/assay medium using a Flying Reagent Dispenser (FRD, Aurora Discovery, San Diego, CA). The plates were incubated at 37C and 5% CO2 for 22 hr. For cytotoxicity assay, 1 uL of CellTiter-Fluor reagent (Promega Corporation, Madison, WI) was added to each well using the FRD and after 30 min incubation at 37C and 5% CO2, The fluorescence intensity was measured using ViewLux plate reader (PerkinElmer, Shelton, CT).
For orientation: qHTS replaces the single test concentration by a dilution series.
For the compound `N[C@@H](Cc1cc(I)c(Oc2cc(I)c(O)c(I)c2)c(I)c1)C(=O)O`, the Potency result was “inactive”.

Take `CCCCCCCCCCCCc1ccccc1`: the Potency entry is “inactive”.

As to `CCc1ccc(CCOc2ccc(CC3SC(=O)NC3=O)cc2)nc1` (stereo not given), the Potency result was “inactive”.

For the compound `Cc1ccc(S(N)(=O)=O)cc1`, the Potency result was “inactive”.

For `O=C(O)c1cc(=O)c2c(OCC(O)COc3cccc4oc(C(=O)O)cc(=O)c34)cccc2o1`, the “activity change, negative = cytotoxicity” value is -10.2% (inactive).

As to `C[C@H]1C[C@H]2[C@@H]3CCC4=CC(=O)C=C[C@]4(C)[C@@]3(F)[C@@H](O)C[C@]2(C)[C@@]1(O)C(=O)CO`, the Potency entry was “inactive”.

As to `Fc1ccc(Br)cc1`, the Potency entry is “inactive”.

`O=C(O)CCCC[C@@H]1SC[C@@H]2NC(=O)N[C@@H]21`: the Potency entry was “inactive”.

For `CCCCC(CC)CO` (stereo not given), the Potency result was “inactive”.

In the case of `C=CCOC(=O)c1ccccc1C(=O)OCC=C`, the Potency result is “inactive”.

Turning to `CC(C)c1ccc(S(=O)(=O)O)cc1`, the Potency result is “inactive”.

Turning to `FC(F)(F)c1ccc(Cl)c(Cl)c1`, the Potency result was “inactive”.

Regarding `O=c1[nH]c(=O)n([C@H]2C[C@H](O)[C@@H](CO)O2)cc1Br`, the Potency result was “inactive”.

In the case of `CCCCC(CC)COC(=O)C(C#N)=C(c1ccccc1)c1ccccc1` (stereo not given), the Potency entry was “inactive”.

Consider `OCCOCCOCCO`, for which the Potency entry is “inactive”.

For `O=P(OC(CCl)CCl)(OC(CCl)CCl)OC(CCl)CCl`, the Potency result is “inactive”.

With `C=C(C)C(=O)OCCOCCOCCOC(=O)C(=C)C`, the Potency result was “inactive”.

Turning to `O=C(O)c1cc(C(=O)O)cc(S(=O)(=O)O)c1`, the Potency result is “inactive”.

In the case of `CN(C)CCC(c1ccc(Cl)cc1)c1ccccn1` (stereo not given), the “activity change, negative = cytotoxicity” value is -17.9% (inactive).

With `CCCCCCCCCCCCOCCO`, the Potency result is “inactive”.

On to `Oc1cccc2ccccc12`, for which the Potency result was “inactive”.

As for `Cc1ccc2oc(=O)ccc2c1`, the Potency entry was “inactive”.

For `CCCC(C)=O`, the Potency result is “inactive”.

`c1ccc2scnc2c1`: the Potency result was “inactive”.

In the case of `CC(=O)OCC(=O)[C@@]12N=C(C)O[C@@H]1C[C@H]1[C@@H]3CCC4=CC(=O)C=C[C@]4(C)[C@H]3[C@@H](O)C[C@@]12C`, the Potency result is “inactive”.

Regarding `CC(C)(C)[C@@H](O)[C@@H](Cc1ccc(Cl)cc1)n1cncn1`, the Potency entry was “inactive”.

For `Cc1cnc(C(=O)NCCc2ccc(S(=O)(=O)NC(=O)NC3CCCCC3)cc2)cn1`, the Potency result is “inactive”.

With `O=C(O)CCCCCCCCCCC(=O)O`, the Potency result is “inactive”.

Regarding `CSCCC=O`, the Potency entry was “inactive”.

As for `CC[C@H](C)C(=O)O[C@H]1C[C@@H](C)C=C2C=C[C@H](C)[C@H](CC[C@@H]3C[C@@H](O)CC(=O)O3)[C@H]21`, the Potency result is “inactive”.

Turning to `CC1CCC(C(C)C)C(O)C1` (stereo not given), the Potency result was “inactive”.

As to `c1c[nH]cn1`, the Potency entry is “inactive”.

With `CCCCCCCC(=O)OC`, the Potency entry was “inactive”.

As to `CC(=O)Nc1cccc(O)c1`, the Potency result is “inactive”.

As for `Cc1occc(=O)c1O`, the Potency entry is “inactive”.

For `CCCSc1ccc2nc(NC(=O)OC)[nH]c2c1`, the Potency entry is “inactive”.

`CCCCCCCCCC`: the Potency entry was “inactive”.

As for `OCc1cccnc1`, the Potency entry is “inactive”.

With `CC(O)COCC(C)O` (stereo not given), the Potency result was “inactive”.

With `COc1ccc2cc([C@H](C)C(=O)O)ccc2c1`, the Potency entry is “inactive”.

Values taken from PubChem BioAssay (Tox21).
